Only some compounds are listed: those with a hit (about 4% of all), similar ones and a draw of the others.
GRIN3A LBD mod: modulators (binders) of human NR3A ligand-binding domain | NR3A LBD differential scanning fluorimetry, Tm shift; 0% = protein alone, 100% = glycine-bound protein | Tm shift relative to glycine control, % at 25 µM | 340,000 tested, 2.5% active | AID 1259313;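 active means melting temperature shift of at least 10% of the positive control shift, at one fixed dose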
FAS TE block: FAS thioesterase (human) inhibition | inhibition, % at 15 µM | recombinant FAS-TE, OMFH fluorogenic substrate, fluorescence endpoint | P49327 | 360,000 tested, 0.67% active;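 active means compounds whose normalised, plate-corrected inhibition of enzyme fluorescence in the single-dose primary screen is 50% or more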
Target sequence (P49327 whole entry, looked up): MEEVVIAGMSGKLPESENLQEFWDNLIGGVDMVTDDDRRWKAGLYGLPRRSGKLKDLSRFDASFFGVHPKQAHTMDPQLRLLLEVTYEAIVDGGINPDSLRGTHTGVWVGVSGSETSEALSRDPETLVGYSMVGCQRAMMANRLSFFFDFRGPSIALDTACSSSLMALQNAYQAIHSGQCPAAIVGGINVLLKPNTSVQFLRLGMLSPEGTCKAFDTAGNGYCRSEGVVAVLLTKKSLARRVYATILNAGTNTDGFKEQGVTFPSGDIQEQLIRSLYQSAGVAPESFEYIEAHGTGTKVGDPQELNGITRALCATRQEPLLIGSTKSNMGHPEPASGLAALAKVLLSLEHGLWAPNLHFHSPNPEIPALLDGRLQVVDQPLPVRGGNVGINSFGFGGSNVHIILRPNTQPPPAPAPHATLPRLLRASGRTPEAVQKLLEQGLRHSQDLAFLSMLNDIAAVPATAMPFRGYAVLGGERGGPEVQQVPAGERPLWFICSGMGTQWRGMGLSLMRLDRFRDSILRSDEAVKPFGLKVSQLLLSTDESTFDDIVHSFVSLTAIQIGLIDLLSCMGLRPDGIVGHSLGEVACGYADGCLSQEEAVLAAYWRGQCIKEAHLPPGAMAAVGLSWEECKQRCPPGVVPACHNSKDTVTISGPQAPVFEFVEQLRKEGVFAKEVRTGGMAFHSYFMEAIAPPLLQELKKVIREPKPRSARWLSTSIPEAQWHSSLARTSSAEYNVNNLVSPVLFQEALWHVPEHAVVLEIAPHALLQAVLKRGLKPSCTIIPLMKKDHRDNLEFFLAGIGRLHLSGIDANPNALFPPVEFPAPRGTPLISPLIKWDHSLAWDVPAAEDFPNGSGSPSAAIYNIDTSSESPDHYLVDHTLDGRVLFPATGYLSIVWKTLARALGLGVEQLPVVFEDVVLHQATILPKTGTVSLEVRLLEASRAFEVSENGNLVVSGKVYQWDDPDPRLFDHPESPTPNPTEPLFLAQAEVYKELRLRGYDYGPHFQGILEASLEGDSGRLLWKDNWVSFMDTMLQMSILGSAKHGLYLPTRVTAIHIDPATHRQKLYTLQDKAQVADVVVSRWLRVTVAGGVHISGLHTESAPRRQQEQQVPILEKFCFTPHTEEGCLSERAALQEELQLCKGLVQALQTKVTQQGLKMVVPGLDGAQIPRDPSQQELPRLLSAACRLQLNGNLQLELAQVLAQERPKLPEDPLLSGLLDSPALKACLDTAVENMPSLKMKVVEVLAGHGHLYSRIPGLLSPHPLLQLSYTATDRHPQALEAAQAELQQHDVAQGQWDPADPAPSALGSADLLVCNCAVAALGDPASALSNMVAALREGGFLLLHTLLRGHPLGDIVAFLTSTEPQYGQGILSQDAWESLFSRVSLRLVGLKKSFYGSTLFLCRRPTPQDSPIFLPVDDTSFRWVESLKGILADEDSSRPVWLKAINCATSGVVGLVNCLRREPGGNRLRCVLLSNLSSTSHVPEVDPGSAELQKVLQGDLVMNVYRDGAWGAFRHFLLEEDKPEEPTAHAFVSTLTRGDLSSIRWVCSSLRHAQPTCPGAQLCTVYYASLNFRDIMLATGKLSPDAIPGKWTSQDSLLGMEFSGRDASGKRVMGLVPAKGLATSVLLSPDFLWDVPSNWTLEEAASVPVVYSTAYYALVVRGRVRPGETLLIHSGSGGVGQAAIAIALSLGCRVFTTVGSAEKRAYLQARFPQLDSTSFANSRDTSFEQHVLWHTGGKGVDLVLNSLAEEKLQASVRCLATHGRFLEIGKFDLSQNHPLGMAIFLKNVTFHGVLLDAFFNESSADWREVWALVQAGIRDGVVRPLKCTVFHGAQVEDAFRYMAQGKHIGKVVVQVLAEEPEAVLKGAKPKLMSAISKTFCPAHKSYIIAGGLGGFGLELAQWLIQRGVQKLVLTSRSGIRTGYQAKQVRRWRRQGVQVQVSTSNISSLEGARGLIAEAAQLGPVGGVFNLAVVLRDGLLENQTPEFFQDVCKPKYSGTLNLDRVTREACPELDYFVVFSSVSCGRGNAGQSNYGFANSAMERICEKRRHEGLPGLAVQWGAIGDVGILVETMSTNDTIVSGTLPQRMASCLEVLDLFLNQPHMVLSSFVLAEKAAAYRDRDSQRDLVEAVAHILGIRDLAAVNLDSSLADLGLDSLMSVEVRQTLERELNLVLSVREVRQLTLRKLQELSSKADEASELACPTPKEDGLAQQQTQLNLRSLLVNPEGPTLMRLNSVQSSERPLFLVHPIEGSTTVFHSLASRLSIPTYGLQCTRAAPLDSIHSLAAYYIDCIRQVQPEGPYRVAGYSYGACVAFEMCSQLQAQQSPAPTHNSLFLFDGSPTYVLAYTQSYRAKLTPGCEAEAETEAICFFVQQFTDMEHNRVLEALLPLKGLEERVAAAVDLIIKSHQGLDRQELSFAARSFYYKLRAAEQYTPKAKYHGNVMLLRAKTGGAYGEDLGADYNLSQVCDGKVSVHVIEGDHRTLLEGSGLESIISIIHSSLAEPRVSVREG
ADAM10 inh: inhibitors of human ADAM10 | O14672 | recombinant ADAM10, EDANS/DABCYL FRET peptide cleavage, 3 h | inhibition, % at 7 µM | 370,000 tested, 0.62% active | AID 720582;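 active means inhibition above a per-campaign cutoff equal to the mean of compounds falling between control-based bounds plus 3 SD, cut at about 20% in these data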
ADAM17 inh: inhibitors of human ADAM17; P78536; recombinant ADAM17, EDANS/DABCYL FRET peptide cleavage; inhibition, % at 6.95 µM; 370,000 tested, 0.83% active; AID 720648;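 active means inhibition above the mean of compounds lying between control limits plus 3 SD, set per campaign, cut at about 8.5% in these data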
aDG glyco act: alpha-DG glycosylation activation. Pro5-aDG cells, alpha-DG glycosylation AlphaScreen (IIH6); 0% Pro5, 100% B10-LARGE cell signal. activation, % at 10 µM. 360,000 tested, 0.22% active;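 active means activation of at least 8% versus controls, or a plate z-score of at least 8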;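 further: Pro5 are CHO cells carrying HIG-tagged alpha-DG that lacks glycosylation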
FAS-TE conf: FAS thioesterase (human) inhibition, confirmation. shares compounds with FAS TE block. recombinant FAS-TE, OMFH fluorogenic substrate, fluorescence. inhibition, % at 15 µM. 2,300 tested, 45% active. AID 624325;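 active means compounds inhibiting the enzyme by at least 50% at 15 µM in any one of the replicates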
A number is an active result; i = inactive; nt = not tested or not shown.

SMILES	GRIN3A LBD mod	FAS TE block	ADAM10 inh	ADAM17 inh	aDG glyco act	FAS-TE conf
CCN1C(=O)[C@H]2[C@@H](c3ccc(-c4ccc5c(c4)OCO5)c(OC)c3)N[C@@](Cc3ccccc3)(C(=O)OC)[C@H]2C1=O	i	90.8	i	i	i	i
CC(=O)c1ccc(N2CCN(S(=O)(=O)c3ccc(-c4cnc(C5CC5)o4)cc3)CC2)cc1	i	57	nt	nt	i	43
Clc1ccc(-c2nnc(-c3ccccc3)nc2-c2c[nH]c3ccccc23)cc1	i	i	i	i	i	nt
Cc1cccc(-c2nc3ccccc3c(=O)n2NC(=O)/C=C/c2ccc([N+](=O)[O-])cc2)c1	i	i	i	i	i	nt
CC(=O)Nc1ccc(S(=O)(=O)N(Cc2ccccc2)c2ccccc2)cc1	i	i	i	i	i	nt
Cn1cnnc1Sc1cc(N2CCN(S(=O)(=O)c3ccc4ccccc4c3)CC2)ccc1[N+](=O)[O-]	i	64	i	i	i	i
Cc1ccc(S(=O)(=O)N2[C@@H](c3ccc(C(C)(C)C)cc3)C(C(=O)O)=CC[C@H]2c2ccc(Cl)cc2)cc1	i	55	i	i	i	49
COc1ccc(C(=O)OCC(=O)Nc2ccccc2)cc1[N+](=O)[O-]	i	62	i	i	i	46
O=C(Nc1ccc(Cl)c(Cl)c1)N1CCOCC1	i	i	i	i	i	nt
C/C(=N\NC(=S)NC1CCCCC1)c1ccc(OC(F)F)cc1OC(F)F	i	57	i	i	i	i
CC(=O)N(C1CC(C)C(C#N)(C#N)C1(C#N)C#N)N(C)C (stereo not given)	i	54.2	i	i	i	62.7
Cn1c(=O)c([N+](=O)[O-])c(N2CCN(Cc3ccc4c(c3)OCO4)CC2)c2ccccc21	i	86	i	i	i	54
O=S(=O)(c1ccccc1)c1nnn2c1nc(NC1CCN(Cc3ccccc3)CC1)c1cc(Cl)ccc12	i	79.8	i	i	i	i
CCCn1c(N)c(C(=O)CSc2nnc3n2CCCCC3)c(=O)n(C)c1=O	i	i	i	i	i	nt
N#Cc1cc2nc(O)c(O)nc2cc1[N+](=O)[O-]	i	52	i	i	i	56
Cc1ccc(S(=O)(=O)c2nnn3c2nc(N2CCC(C(N)=O)CC2)c2ccccc23)cc1C	i	53	i	i	i	61
Cc1cc(C(=O)NCCC(c2ccccc2)c2ccccc2)c(C)o1	i	i	i	i	i	nt
Cc1cc(=O)n2[nH]c(SCc3c(F)cccc3Cl)nc2n1	i	i	i	i	i	nt
CC(C)(C)c1ccc(C(=O)OCCNC(=O)c2c(Cl)nc3ccccn23)cc1	i	66	i	i	i	75
O=C(NN=Cc1ccc(O)c(O)c1)c1ccccc1	nt	i	nt	nt	i	nt
Oc1ccc(C[C@H]2CN([C@@H](Cc3ccccc3)CN3CCCC3CN3C(=S)NC[C@@H]3Cc3ccccc3)C(=S)N2CC2CCCCC2)cc1 (stereo not given in full)	nt	i	i	i	i	nt
Cc1noc(C)c1C(=O)OCC(=O)NC1CCCCC1C (stereo not given)	i	i	i	i	i	nt
O=C(Nc1ccc(F)cc1)C(c1ccccc1)N1CCN(S(=O)(=O)c2ccc3ccccc3c2)CC1 (stereo not given)	i	86	i	i	i	i
O=C(CSc1nnc(-c2c[nH]c3ccccc23)o1)N1c2ccccc2CCc2ccccc21	i	55	i	i	i	i
COc1cc(OC)c(N(C)S(=O)(=O)c2cccc(C(=O)OCC(=O)N(C)C3CCCCC3)c2)cc1Cl	i	66	i	i	i	i
SMILES	GRIN3A LBD mod	FAS TE block	ADAM10 inh	ADAM17 inh	aDG glyco act	FAS-TE conf
CC(=O)Nc1cc([N+](=O)[O-])ccc1N1CCOCC1	i	i	i	i	i	nt
CCn1c2ccccc2c2cc(/C=N/NC(=O)c3ccncc3)ccc21	i	i	i	i	i	nt
O=C(CCC(=O)Nc1ccccc1)N/N=C/C=C/c1ccccc1	i	i	i	i	i	nt
CCN1C(=O)[C@H]2[C@@H](c3ccc(-c4ccc(OC)cc4)c(OC)c3)N[C@@](Cc3ccccc3)(C(=O)OC)[C@H]2C1=O	i	51.5	i	i	i	i
CSc1ccc(CN2C(=O)C(F)(F)Oc3c(C(C)=O)cccc32)cc1	nt	52	nt	nt	i	59
CN(Cc1ccccc1)S(=O)(=O)c1ccc2[nH]c(=O)ccc2c1	i	i	i	i	i	nt
CCn1c(C)c(C(C)=O)c(N2CCN(C(c3ccccc3)c3ccccc3)CC2)nc1=S	i	70	i	i	i	61
O=C1NN(c2ccccc2)C(=O)/C1=C/c1ccc(-c2ccc(Cl)c(C(=O)O)c2)o1	i	i	i	i	i	nt
CC1CCCN(C(=O)C2(NC(=O)Nc3cccc(F)c3)CCCCC2)C1 (stereo not given)	i	i	i	i	i	nt
Cc1cc(C)c([N+](=O)[O-])cc1NCC(=O)N1CCN(c2ccccc2)CC1	i	77.9	i	i	i	65.7
O=C1c2[nH]nc(-c3ccccc3O)c2C(c2ccc(F)cc2)N1Cc1ccco1 (stereo not given)	i	i	i	i	i	nt
O=C1C(=C2SCCCS2)CC/C1=C\c1ccc(F)cc1	i	i	i	i	i	nt
O=S(=O)(c1ccccc1)N1CCn2c(nc3ccccc32)C1	i	i	i	i	i	nt
O=C1CC(/C=C/c2ccccc2)(C(=O)NC2CCCC2)N1c1ccc(S(=O)(=O)N2CCCC2)cc1 (stereo not given)	i	75	i	i	i	i
COc1ccc(C(=O)Nc2ccccc2N2CCCCC2)cc1[N+](=O)[O-]	i	57	i	i	i	i
Cc1ccc(C(=O)CSC2=NC(N)=C(C#N)C3(CCCCC3)C2C(N)=O)cc1 (stereo not given)	i	i	i	i	i	nt
CCN1C(=O)[C@H]2[C@@H](c3ccc(-c4ccc(Cl)c(Cl)c4)cc3)N[C@@](Cc3ccccc3)(C(=O)OC)[C@H]2C1=O	i	89.2	i	i	i	i
S=C(NCc1ccc(Cl)cc1)NC1CCN(Cc2ccccc2)CC1	i	i	i	i	i	nt
COC(=O)[C@@]12CCCCN1[C@H](c1ccc(-c3ccc(Cl)c(Cl)c3)c(OC)c1)[C@H]1C(=O)N(C)C(=O)[C@H]12	i	60	i	i	i	i
C=CCN(CC=C)S(=O)(=O)c1ccc(NC(=S)NC(=O)/C=C/c2ccccc2)cc1	i	56.8	i	i	i	i
O=C(CSc1nnc(-c2c[nH]c3ccccc23)o1)N1CCCCC1	i	i	i	i	i	nt
CCCCn1c(=NC(C)=O)c(C#N)cc2c(=O)n3cccc(C)c3nc21	i	50.3	i	i	i	i
c1ccc(CNc2ccc(N3CCOCC3)cc2)cc1	i	i	i	i	i	nt
Cc1ccccc1/C=N/Nc1nc2ccccc2[nH]1	i	i	i	i	i	nt
O=[N+]([O-])c1ccc(N2CCN(S(=O)(=O)c3ccc4ccccc4c3)CC2)cc1NCC1CCCO1 (stereo not given)	i	51	i	i	i	i

Bioassay records from PubChem.
